# In PubChem BioAssay AID686978 (National Center for Advancing Translational Sciences (NCATS), 2013):
# About 64,000 (15%) of roughly 420,000 compounds were called active. Not shown: some 27% with an inconclusive outcome. The call rests on the fitted dose curve; in most records, active means well fitted inhibition curve with a large enough effect; inconclusive means small, poorly fitted or top-dose-only effect; inactive means flat fitted curve, though single readings scatter. These entries were drawn from the full list.
# Experiment: qHTS for Inhibitors of human tyrosyl-DNA phosphodiesterase 1 (TDP1): qHTS in cells in absence of CPT; further: nearly all actives have a fitted effect of over 55% in size
# Conditions: DT40 Tdp1-/- hTDP1 cells, no CPT, ATP luminescence, 48 h; activity change, negative = growth inhibition: at 46.2 µM (top of the series)
# Procedure, shortened: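 Chicken DT40 Tdp1-/- cells complemented with human TDP1, screened without camptothecin (DMSO vehicle only), 400 cells/well. Compounds pin-transferred, cells incubated at 37 °C for at least 48 hr. Growth read as ATP-dependent luminescence (CellTiter-Glo, 30 min at RT).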
# On the % scale 0 is the no-effect control and ±100 the full control effect; potency means the concentration at half of the fitted maximal effect.
SMILES,Potency,"activity change, negative = growth inhibition"
CN(C)NC(=O)c1csnc1-c1c(Cl)cccc1Cl,,-14.2% (inactive)
Cc1ccc(-c2cccc([C@H]3[C@@H]4C=CC[C@@H](C)[C@@H]4C(=O)N3Cc3ccccc3)c2)cc1,20.6 µM (active),
O=C(COC(=O)c1ccc([N+](=O)[O-])cc1Cl)NC(=O)c1ccccc1,,-7.52% (inactive)
CC(OC(=O)CNC(=O)c1ccco1)C(=O)Nc1ccc(Cl)cn1 (configuration not stated),,-3.04% (inactive)
Cc1ccc(OCCOCCOc2ccc(Br)cc2/C=N\NC(=O)c2ccncc2)cc1,18.4 µM (active),
O=C(NCCCO)C(=O)Nc1c2c(nn1-c1ccc(F)cc1)CSC2,,-5.47% (inactive)
CCC1CCCCN1CCCNC(=O)Cn1nc(-c2ccccc2)ccc1=O (configuration not stated),0.0103 µM (active),
CCN(CC)CCN1C(=O)C(=O)/C(=C(/O)c2ccc(OC)c(OC)c2)C1c1ccccn1 (configuration not stated),,-8.13% (inactive)
C=CCNC(=O)COC(=O)c1ccccc1C(=O)N(C)C1CCCCC1,,9.03% (inactive)
CC(C)N(C(=O)Cn1c(SCC(=O)N2CCN(c3ccccc3)CC2)nc2ccccc21)C(C)C,,-8.4% (inactive)
Cc1cccc(C(=O)NCC(=O)OCC(=O)N2CC3(C)CC2CC(C)(C)C3)c1 (configuration not stated),,2.52% (inactive)
O=C(CN1C(=O)c2ccc([N+](=O)[O-])cc2C1=O)Nc1nnc(C2CC2)s1,,-1.22% (inactive)
Cc1cc(C)c(S(=O)(=O)c2cc(F)ccc2C)c(=O)[nH]1,,-0.186% (inactive)
O=C(CCSCc1cccc(F)c1)NCc1ccccc1,,-7.79% (inactive)
COC(=O)CC1C(C)(C)C(OC(C)=O)C2CC3=C4CC(=O)OC(c5ccoc5)[C@]4(C)CCC3[C@@]1(C)C2=O (some centres not stated),,-19.3% (inactive)
Cc1ccc(C(C)C)c(OCCSc2nc3ccccc3n2CC(=O)O)c1,,-2.5% (inactive)
NNC(=O)c1ccc(COCC(F)(F)C(F)F)cc1,,-11.3% (inactive)
CC(=O)NS(=O)(=O)c1ccc(NC(=O)C2C3C=CC(C3)C2C(=O)O)cc1 (configuration not stated),,0.129% (inactive)
CCOC(=O)C1=C(C)NC(=S)NC1c1cccs1 (configuration not stated),,-3.91% (inactive)
NC(=O)CCN1CCN(S(=O)(=O)/C=C/c2ccccc2)CC1,,-3.19% (inactive)
C=CCSc1ccc(S(=O)(=O)N2CCN(C)CC2)cn1,,-4.94% (inactive)
Cc1noc(C)c1NC(=O)Nc1ccc2c(c1)C(=O)N([C@H](C)CO)C[C@H](C)[C@@H](CN(C)C(=O)Nc1ccc(C(F)(F)F)cc1)O2,,-3.6% (inactive)
COc1cccc(N2C(=O)CC(N3CCc4ccccc4C3)C2=O)c1 (configuration not stated),,7.01% (inactive)
CCCCN(C(=O)/C=C/c1ccco1)c1c(N)n(CC(C)C)c(=O)[nH]c1=O,,-3.29% (inactive)
O=C(CN1C(=O)/C(=C\c2ccc(C(F)(F)F)cc2)Sc2ccccc21)NCc1ccco1,13 µM (active),
COC(=O)c1ccc(C)c(NC(=O)Cn2c(C)csc2=O)c1,,23.5% (inactive)

SMILES,Potency,"activity change, negative = growth inhibition"
CN1CCC(=NNC(=O)CN(c2cccc(Cl)c2)S(C)(=O)=O)CC1,,-7.27% (inactive)
Cc1cccc(N2CCN(C(=O)CCS(=O)(=O)c3ccc4c(c3)NC(=O)C(C)S4)CC2)c1C (configuration not stated),25.9 µM (active),
CCn1cc(CNC(=O)c2cc([N+](=O)[O-])c(C)c([N+](=O)[O-])c2)cn1,,-25.9% (inactive)
COC(=O)c1cn(CC(=O)NCc2cccs2)c2ccccc12,,0.284% (inactive)
Cc1ccc(S(=O)(=O)NC(=O)N2CCCN(Cc3ccc(F)cc3)CC2)cc1,,-3.06% (inactive)
Cc1ccc(NS(=O)(=O)c2c(C)[nH]c(C)c2C(=O)N2CCCCC2)c(C)c1,,-17.5% (inactive)
Cc1oc(-c2ccccc2)nc1Cn1c(SCc2cccc(C(F)(F)F)c2)nc2cccnc21,25.9 µM (active),
CN(C(=O)COC(=O)c1ccc(Br)o1)c1c(N)n(Cc2ccccc2)c(=O)[nH]c1=O,,-17.2% (inactive)
CCOC(=O)N1CCN(C(=O)c2nn(-c3ccc(C)cc3)c(=O)c3c2c2ccccc2n3C)CC1,18.4 µM (active),
Cc1nc2ccccn2c(=O)c1NC(=O)c1ccc(Br)o1,,-7.88% (inactive)
CCN1CCN(CC(=O)c2cc(OC)c(OC)c(OC)c2)CC1,,-11.6% (inactive)
CCOC(=O)c1sc(/N=C/C2=C(O)CC(C)(C)CC2=O)c(C(=O)OCC)c1C,,2.25% (inactive)
CC(C)C(C)(C#N)NC(=O)CSc1nc2scc(-c3ccccc3)c2c(=O)[nH]1 (configuration not stated),,-17.6% (inactive)
c1csc(-c2nnc(COc3ncnc4sccc34)o2)c1,,-2.27% (inactive)
Cc1cn(COC/C=C/c2ccccc2)c(=O)[nH]c1=O,,-2.88% (inactive)
Cc1ccc(S(=O)(=O)N2CCOCC2)cc1C(=O)OC1CCCCC1=O (configuration not stated),,-18.6% (inactive)
O=C(NCCC1=CCCCC1)c1ccc(Cl)c([N+](=O)[O-])c1,16.4 µM (active),
COc1ccc(C(=O)N/N=C(\C)CC(=O)Nc2ccc(Cl)cn2)cc1,,-17.9% (inactive)
COCCNC(=O)CCCn1c(=O)c2ccccc2n(Cc2cccc([N+](=O)[O-])c2)c1=O,,6.9% (inactive)
COc1ccc(NC(=O)C2CCCN(S(=O)(=O)c3cccc4nonc34)C2)cc1Cl (configuration not stated),,-4.62% (inactive)
CCOC(=O)C1CCN(C(=O)C2CCN(S(=O)(=O)N3CCCC3)CC2)CC1,,-12.4% (inactive)
Clc1ccc(-c2cc(C3CCNCC3)[nH]n2)c(Cl)c1,20.6 µM (active),
COc1ccc2oc(C(=O)NCC(Cc3ccccc3)N(C)C)c(C)c2c1 (configuration not stated),,-72.7% (inactive)
COc1ccc2[nH]c3c(=O)n(Cc4ccco4)cnc3c2c1,,-29.2% (inactive)
Cc1cc(F)ccc1NC1(c2ccccc2)C(=O)c2ccccc2C1=O,,-0.108% (inactive)
CCOC(=O)C(C)Oc1cccc2c(=O)n(CC(=O)N3CCc4ccccc43)ccc12 (configuration not stated),,-8.97% (inactive)
